Results filed as inconclusive are left out. Calls of active or inactive are those of the source. Unless noted, calls come from the whole dose curve; as a rule, active = well fitted cell-killing curve with a large enough effect; inconclusive = small, poorly fitted or top-dose-only effect; inactive = flat fitted curve, though single readings scatter.

The record followed here is PubChem BioAssay (NCATS).

The nature of test [1]: Cell Viability - LYMP2-020 (AID 986).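 Note: series mostly up to about 92 µM; cells exposed to compound for 24 h at 37 °C; plate controls were DMSO only for no effect and tetraoctylammonium bromide at 92 µM for full effect; nearly all actives have a fitted effect of over 55% in size.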 The essentials: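 Seed 2500 cells per well and incubate 5 hr at 37 C. Add compounds at a concentration series and incubate 24 hr at 37 C. Add CellTiter-Glo, wait 30 min at RT, read luminescence, and fit a Hill curve for AC50.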
The nature of test [2]: Cell Viability - LYMP2-022 (AID 987).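 Note: 0% = DMSO alone and full effect = tetraoctylammonium bromide at 92 µM; nearly all actives have a fitted effect of over 55% in size.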 In a few lines: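 Cells were seeded at 2500 per well, rested 5 hr at 37 C, and treated with titrated compounds for 24 hr at 37 C. Cellular ATP was then quantified by luciferase luminescence, and AC50 values were derived from Hill-modelled concentration-response curves.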
Test [3] can be described thus: Cell Viability - LYMP2-024 (AID 988).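 Note: plate controls were DMSO only for no effect and 92 µM tetraoctylammonium bromide for full effect; nearly all actives have a fitted effect of over 60% in size.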 In a few lines:
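qHTS cytotoxicity, human lymphoblastoid line, complete medium; 24 h cpd treatment, 37 C; CellTiter-Glo ATP luminescence readout; tetraoctylammonium bromide positive control; AC50 via Hill fit.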

Test [4] can be described thus: Cell Viability - LYMP2-026 (AID 989).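 Note: cells exposed to compound for 24 h at 37 °C; % is set by controls: 0 for no effect and ±100 for the full control effect; nearly all actives have a fitted effect of over 50% in size.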 The essentials: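 Cells are seeded at 2500 per well and held 5 hr at 37 C. Compounds are added in concentration series for 24 hr, then CellTiter-Glo reagent is applied and luminescence read.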
Test [5] is described as follows: Cell Viability - LYMP1-002 - Assay at 24 hr (AID 993). Note: % is set by controls: 0 for no effect and ±100 for the full control effect. In a few lines: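 Acute toxicity is measured as concentration-dependent loss of cellular ATP in a human lymphoblastoid line (Coriell LYMP1-002) after 24 h treatment in complete medium. ATP is quantified by luciferase luminescence and AC50 derived by Hill modelling.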
Test [6] can be described thus: Cell Viability - LYMP1-002 - Assay at 40 hr (AID 994).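 Note: 0% = DMSO only and full inhibition = 92 µM tetraoctylammonium bromide; nearly all actives have a fitted effect of over 60% in size.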 In a few lines:
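Cells are plated at 2500 per well and rested 5 hr at 37 C. Compounds are added and incubated 40 hr at 37 C. CellTiter-Glo reagent is added for 30 min at room temperature before luminescence is read.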

Test [7] can be described thus: qHTS Assay for Identification of Small Molecule Inducers of Hypoxia Response (AID 2120; active = well fitted curve in the direction sought with a large enough effect in the signal ratio, with a control signal flat, not every such curve was filed as active; the % refers to the signal ratio; note: 0% is about no effect). The essentials: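 Cell-based qHTS for reporter induction: hypoxia response element controlled beta-lactamase in ME-180 cells. Compounds incubated 17 h at 37 degrees C; activity from blue/green (460/530 nm) ratio, inducers ranked by AC50.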
In test [8] the target is Estrogen receptor (Homo sapiens) (UniProt P03372). Kind of test: qHTS assay for small molecule antagonists of estrogen receptor alpha signaling (AID 588513; active = well fitted curve in the direction sought with a large enough effect in the signal ratio, with a control signal flat, not every such curve was filed as active; the % refers to the signal ratio; note: % is set by controls: 0 for no effect and ±100 for the full control effect). The essentials:
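Beta-lactamase reporter, antagonist mode, HEK 293 GripTite cells; 0.5nM E2 stimulus, 18 h, 37 C; CCF4 dye 2 h RT; fluorescence. IC50 and efficacy from Hill fits, normalized to E2 and DMSO.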
Background: Quantitative high-throughput screening tests each substance at several concentrations.

The target is the same in test [9]. Nature of the test: qHTS assay for small molecule agonists of estrogen receptor alpha signaling (AID 588514; calls by dose curve;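 note: 0% = vehicle only and 100% = reference agonist; nearly all actives have a fitted effect of over 70% in size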). The essentials:
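Efficacy is expressed against 20 nM 17-beta-estradiol (100%) and DMSO basal (0%); EC50 from Hill equation. Assay: beta-lactamase reporter in ER-alpha-UAS-bla HEK 293 cells, 18 h compound incubation, CCF4 detection.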

Test [10] concerns the target Androgen receptor (Homo sapiens) (UniProt P10275). Nature of the test: qHTS assay for small molecule agonists of androgen receptor signaling (AID 588515; active = well fitted curve in the direction sought with a large enough effect in the signal ratio, with a control signal flat; the % refers to the signal ratio; note: % is set by controls: 0 for no effect and ±100 for the full control effect). The note with it: AR-UAS-bla HEK293, beta-lactamase ratio, agonist 16 h; stronger effect = higher value. The essentials:
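Stimulation of an AR-responsive β-lactamase reporter in GripTite HEK293 cells was measured after 16 h compound exposure at 37 °C, via CCF4 fluorescence after 2 h RT. EC50 from Hill fits, normalized to R1881 at 30 nM.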

A short description of test [11]: qHTS assay for small molecule antagonists of peroxisome proliferator-activated receptor delta signaling (AID 588535; active = well fitted inhibition curve with a large enough effect in the signal ratio, with a control signal flat, not every such curve was filed as active; the % refers to the signal ratio;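 for max response: cells co-treated with a PPAR-delta agonist as stimulator during compound exposure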). The following applies: HEK293T PPARd-UAS-bla, beta-lactamase FRET ratio, 18 h; 460 nm channel. The essentials: (§1)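 Inhibition of PPAR-delta response element-driven beta-lactamase expression is measured in HEK293T cells exposed to a compound titration series for 18 hrs at 37 C. Half-maximal inhibition comes from Hill equation fitting.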

Test [12] concerns the target Peroxisome proliferator-activated receptor gamma (Homo sapiens) (UniProt P37231). Nature of the test: qHTS assay for small molecule agonists of peroxisome proliferator-activated receptor gamma signaling (AID 588536; active = well fitted curve in the direction sought with a large enough effect in the signal ratio, with a control signal flat, not every such curve was filed as active; the % refers to the signal ratio;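 note: 0% = DMSO basal wells and 100% = rosiglitazone at 2 µM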). In a few lines:
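Beta-lactamase reporter read-out: CCF4 fluorescence (ex 405, em 460/530 nm) after 2 h at RT. HEK293 GeneBLAzer cells were treated for 16 h at 37 C. Hill fits gave EC50 and efficacy versus 2 uM rosiglitazone (100%) and DMSO (0%).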

The target is the same in test [13]. Nature of the test: qHTS assay for small molecule antagonists of peroxisome proliferator-activated receptor gamma signaling (AID 588537; active = well fitted inhibition curve with a large enough effect in the signal ratio, with a control signal flat, not every such curve was filed as active; the % refers to the signal ratio;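 note: reporter cells co-stimulated with 50 nM rosiglitazone agonist during compound treatment; % of control where 0% means no effect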). The essentials:
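Compounds are tested as concentration series for inhibition of rosiglitazone-driven (50 nM) reporter expression in GeneBLAzer PPAR-gamma-UAS-bla HEK293 cells. After 16 h at 37 C, CCF4 substrate is added for 2 h at room temperature and blue/green fluorescence is measured.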

In test [14] the target is Vitamin D3 receptor (Homo sapiens) (UniProt P11473). Nature of the test: qHTS assay for small molecule antagonists of vitamin D receptor signaling (AID 588541; calls by dose curve;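 note: receptor activated by calcitriol during compound treatment; series mostly up to about 77 µM; % is set by controls: 0 for no effect and ±100 for the full control effect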). In a few lines:
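VDR-UAS-bla HEK293T cells (2000/well, 2% charcoal-stripped FBS) were treated with titrated compounds plus 1-alpha,25-dihydroxyvitamin D3 (50 nM or 3 nM final) for 16 h at 37 C. CCF4 beta-lactamase fluorescence was read; Hill fits gave IC50.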

Test [15] shares this target. Nature of the test: qHTS assay for small molecule agonists of vitamin D receptor signaling (AID 588543; calls by dose curve;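 note: 0% = DMSO basal and 100% = reference agonist control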). In a few lines: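 β-lactamase reporter, VDR-UAS-bla HEK293T, agonist mode. Cells plated 5 h at 37 °C, compound titration 16 h at 37 °C, CCF4 dye 2 h RT, ratio 460/530 nm. Hill fit → EC50, efficacy vs 50 nM 1α,25-(OH)2D3.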
The target of test [16] is Androgen receptor (Homo sapiens) (UniProt P10275). Kind of test: qHTS assay for small molecule antagonists of androgen receptor signaling (AID 588516; active = well fitted curve in the direction sought with a large enough effect in the signal ratio, with a control signal flat, not every such curve was filed as active; the % refers to the signal ratio; note: % is set by controls: 0 for no effect and ±100 for the full control effect). The essentials:
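HEK293 AR-UAS-bla cells, 10% dialyzed FBS medium; cpd titration + R1881 10 nM final, 16 h 37 C; CCF4 2 h RT; FRET ratio; IC50/efficacy via Hill fit.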

Test [17] has as its target Bile acid receptor (Homo sapiens) (UniProt Q96RI1). Nature of the test: qHTS assay for small molecule antagonists of farnesoid X receptor signaling (AID 588526; calls by dose curve; note: % is set by controls: 0 for no effect and ±100 for the full control effect). In a few lines: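 Concentration-response titrations were fitted to the Hill equation for half-maximal inhibition and maximal response, with data normalised to 50 uM chenodeoxycholic acid and DMSO control wells. Cells: FXR-UAS-bla HEK293T, dialyzed FBS.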

The target of test [18] is Glucocorticoid receptor (Homo sapiens) (UniProt P04150). Kind of test: qHTS assay for small molecule agonists of glucocorticoid receptor signaling (AID 588532; active = well fitted curve in the direction sought with a large enough effect in the signal ratio, with a control signal flat; the % refers to the signal ratio;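 note: 100% = dexamethasone at 0.1 µM and 0% = DMSO only wells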). The following applies: HeLa MMTV-bla, beta-lactamase ratio, agonist, 18 h; stronger effect = higher value; percent of dexamethasone control, DMSO zero. The essentials:
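Titration series, up to 92 uM, applied to GRE-bla HeLa cells for 18 h at 37 C. Detection by CCF4 FRET substrate after 2 h at RT.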

Test [19] has the same target. Kind of test: qHTS assay for small molecule antagonists of glucocorticoid receptor signaling (AID 588533; active = well fitted inhibition curve with a large enough effect in the signal ratio, with a control signal flat, not every such curve was filed as active; the % refers to the signal ratio). The essentials:
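Antagonist-mode qHTS: compound titrations added to GRE-bla HeLa cells, then dexamethasone 2 nM final; 18 h, 37 C. CCF4 FRET fluorescence normalized to dexamethasone and DMSO; IC50 from Hill fit.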

The target of test [20] is Peroxisome proliferator-activated receptor delta (Homo sapiens) (UniProt Q03181). Nature of the test: qHTS assay for small molecule antagonists of peroxisome proliferator-activated receptor delta signaling (AID 588535).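 For max response: cells co-treated with a PPAR-delta agonist as stimulator during compound exposure.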 In a few lines:
as §1

Chain of Androgen receptor (Homo sapiens) (P10275 whole entry, looked up): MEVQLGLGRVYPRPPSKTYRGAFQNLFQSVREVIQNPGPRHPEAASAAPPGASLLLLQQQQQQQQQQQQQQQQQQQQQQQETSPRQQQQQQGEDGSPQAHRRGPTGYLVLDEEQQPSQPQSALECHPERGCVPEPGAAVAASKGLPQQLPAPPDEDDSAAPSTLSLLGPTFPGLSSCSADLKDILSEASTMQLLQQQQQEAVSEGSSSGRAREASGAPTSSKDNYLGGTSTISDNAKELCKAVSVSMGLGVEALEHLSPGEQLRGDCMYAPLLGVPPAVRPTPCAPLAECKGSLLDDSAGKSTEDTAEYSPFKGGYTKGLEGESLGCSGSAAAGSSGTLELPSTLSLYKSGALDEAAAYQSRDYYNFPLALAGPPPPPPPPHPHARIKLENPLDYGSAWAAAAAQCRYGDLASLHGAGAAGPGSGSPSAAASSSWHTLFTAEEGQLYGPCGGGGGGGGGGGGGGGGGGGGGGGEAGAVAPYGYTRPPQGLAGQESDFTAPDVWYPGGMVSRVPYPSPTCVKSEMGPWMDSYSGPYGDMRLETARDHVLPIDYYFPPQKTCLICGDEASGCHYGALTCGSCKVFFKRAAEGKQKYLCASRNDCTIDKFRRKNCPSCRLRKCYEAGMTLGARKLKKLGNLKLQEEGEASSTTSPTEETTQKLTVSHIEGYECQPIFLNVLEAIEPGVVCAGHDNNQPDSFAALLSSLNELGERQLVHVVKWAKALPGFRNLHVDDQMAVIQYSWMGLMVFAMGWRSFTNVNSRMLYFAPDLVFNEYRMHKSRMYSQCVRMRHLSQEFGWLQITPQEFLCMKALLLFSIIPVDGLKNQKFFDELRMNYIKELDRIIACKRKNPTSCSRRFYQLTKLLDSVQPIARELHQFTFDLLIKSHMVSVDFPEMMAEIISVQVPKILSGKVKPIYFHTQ
Chain of Vitamin D3 receptor (Homo sapiens) (P11473 whole entry, looked up): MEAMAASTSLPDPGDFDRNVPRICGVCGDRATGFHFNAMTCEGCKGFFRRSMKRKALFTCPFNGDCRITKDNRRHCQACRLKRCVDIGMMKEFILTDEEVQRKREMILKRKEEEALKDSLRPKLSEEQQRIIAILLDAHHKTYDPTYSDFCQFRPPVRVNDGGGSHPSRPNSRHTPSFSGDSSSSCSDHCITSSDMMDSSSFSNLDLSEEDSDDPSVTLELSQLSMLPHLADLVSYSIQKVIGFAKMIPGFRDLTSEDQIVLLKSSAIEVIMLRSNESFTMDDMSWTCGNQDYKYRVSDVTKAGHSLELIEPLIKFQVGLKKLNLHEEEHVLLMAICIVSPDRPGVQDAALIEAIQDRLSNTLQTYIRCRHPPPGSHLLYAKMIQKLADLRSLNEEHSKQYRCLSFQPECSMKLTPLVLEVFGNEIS
Chain of Glucocorticoid receptor (Homo sapiens) (P04150 whole entry, looked up): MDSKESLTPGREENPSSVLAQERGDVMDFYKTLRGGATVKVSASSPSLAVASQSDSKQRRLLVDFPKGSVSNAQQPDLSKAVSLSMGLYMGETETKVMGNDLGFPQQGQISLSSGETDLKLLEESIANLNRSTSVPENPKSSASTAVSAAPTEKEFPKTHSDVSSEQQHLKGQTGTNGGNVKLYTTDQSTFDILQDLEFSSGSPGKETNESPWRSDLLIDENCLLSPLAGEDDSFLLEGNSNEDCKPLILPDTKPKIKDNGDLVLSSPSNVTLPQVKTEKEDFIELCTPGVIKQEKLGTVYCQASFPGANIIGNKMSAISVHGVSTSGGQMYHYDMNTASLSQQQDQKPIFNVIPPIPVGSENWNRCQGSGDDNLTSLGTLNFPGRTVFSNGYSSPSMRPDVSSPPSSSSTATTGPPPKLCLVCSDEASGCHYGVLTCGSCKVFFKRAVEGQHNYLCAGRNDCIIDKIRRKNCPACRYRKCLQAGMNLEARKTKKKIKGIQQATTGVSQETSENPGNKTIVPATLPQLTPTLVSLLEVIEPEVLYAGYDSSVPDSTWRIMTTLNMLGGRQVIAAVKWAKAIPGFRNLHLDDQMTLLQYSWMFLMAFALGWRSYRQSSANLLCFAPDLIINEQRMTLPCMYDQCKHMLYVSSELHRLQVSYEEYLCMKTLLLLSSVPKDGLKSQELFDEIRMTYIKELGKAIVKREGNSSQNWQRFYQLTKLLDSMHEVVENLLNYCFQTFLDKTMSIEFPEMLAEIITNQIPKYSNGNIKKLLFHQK
Chain of Estrogen receptor (Homo sapiens) (P03372 whole entry, looked up): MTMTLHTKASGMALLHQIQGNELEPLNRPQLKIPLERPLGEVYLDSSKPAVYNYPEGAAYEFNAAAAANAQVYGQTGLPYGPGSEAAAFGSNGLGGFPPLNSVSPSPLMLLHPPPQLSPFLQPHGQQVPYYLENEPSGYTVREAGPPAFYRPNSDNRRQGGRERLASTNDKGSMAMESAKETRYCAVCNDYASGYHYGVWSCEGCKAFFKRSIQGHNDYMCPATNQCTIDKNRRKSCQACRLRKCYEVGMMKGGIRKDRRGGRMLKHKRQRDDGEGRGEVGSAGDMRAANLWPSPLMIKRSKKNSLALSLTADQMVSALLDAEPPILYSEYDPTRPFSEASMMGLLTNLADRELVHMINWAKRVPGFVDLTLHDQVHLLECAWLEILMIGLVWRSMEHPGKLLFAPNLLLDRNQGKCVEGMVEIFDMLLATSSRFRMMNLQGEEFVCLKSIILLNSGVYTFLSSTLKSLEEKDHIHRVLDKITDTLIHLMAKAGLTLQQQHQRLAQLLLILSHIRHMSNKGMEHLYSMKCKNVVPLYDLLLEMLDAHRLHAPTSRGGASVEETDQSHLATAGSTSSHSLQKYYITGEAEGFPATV
Chain of Peroxisome proliferator-activated receptor gamma (Homo sapiens) (P37231 whole entry, looked up): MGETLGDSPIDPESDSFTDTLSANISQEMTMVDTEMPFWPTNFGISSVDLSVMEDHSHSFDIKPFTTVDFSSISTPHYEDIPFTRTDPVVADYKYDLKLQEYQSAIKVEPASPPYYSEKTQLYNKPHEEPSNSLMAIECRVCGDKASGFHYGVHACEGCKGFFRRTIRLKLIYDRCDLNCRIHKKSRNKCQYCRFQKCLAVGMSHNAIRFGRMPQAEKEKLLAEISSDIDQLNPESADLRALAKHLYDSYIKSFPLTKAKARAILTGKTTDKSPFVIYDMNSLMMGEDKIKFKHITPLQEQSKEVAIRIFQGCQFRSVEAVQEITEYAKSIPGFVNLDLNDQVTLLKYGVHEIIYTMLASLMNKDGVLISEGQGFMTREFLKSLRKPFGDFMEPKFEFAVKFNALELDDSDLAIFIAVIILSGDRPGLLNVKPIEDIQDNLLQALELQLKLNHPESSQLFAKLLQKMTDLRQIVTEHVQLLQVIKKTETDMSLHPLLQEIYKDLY
Chain of Peroxisome proliferator-activated receptor delta (Homo sapiens) (Q03181 whole entry, looked up): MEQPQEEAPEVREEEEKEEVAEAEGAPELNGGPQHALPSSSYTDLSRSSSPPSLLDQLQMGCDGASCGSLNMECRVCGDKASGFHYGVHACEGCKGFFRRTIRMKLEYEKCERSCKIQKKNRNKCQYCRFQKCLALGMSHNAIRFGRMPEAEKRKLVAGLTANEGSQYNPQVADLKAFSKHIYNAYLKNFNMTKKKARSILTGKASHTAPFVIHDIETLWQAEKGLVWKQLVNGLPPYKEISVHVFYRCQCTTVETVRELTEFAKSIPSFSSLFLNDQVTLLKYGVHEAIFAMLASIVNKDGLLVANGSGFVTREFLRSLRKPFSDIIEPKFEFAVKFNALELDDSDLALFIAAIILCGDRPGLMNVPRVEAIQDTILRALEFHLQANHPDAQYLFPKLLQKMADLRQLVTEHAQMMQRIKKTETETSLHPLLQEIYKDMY
Chain of Bile acid receptor (Homo sapiens) (Q96RI1 whole entry, looked up): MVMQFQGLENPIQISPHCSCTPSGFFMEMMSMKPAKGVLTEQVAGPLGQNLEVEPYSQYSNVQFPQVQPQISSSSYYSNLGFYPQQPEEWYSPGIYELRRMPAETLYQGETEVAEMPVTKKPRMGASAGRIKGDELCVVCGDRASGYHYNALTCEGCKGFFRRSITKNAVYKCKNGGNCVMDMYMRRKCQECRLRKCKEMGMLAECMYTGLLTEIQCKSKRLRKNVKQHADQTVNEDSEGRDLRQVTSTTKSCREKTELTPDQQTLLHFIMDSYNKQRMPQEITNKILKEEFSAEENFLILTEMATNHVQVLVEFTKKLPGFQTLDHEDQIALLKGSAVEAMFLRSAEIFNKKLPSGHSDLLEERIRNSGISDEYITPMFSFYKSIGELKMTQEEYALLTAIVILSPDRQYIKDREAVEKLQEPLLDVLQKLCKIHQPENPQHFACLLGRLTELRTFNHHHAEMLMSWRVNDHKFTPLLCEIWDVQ

With `Cc1cccc(C)c1O`, the Potency entry in test [1], in [2], in test [3], in [5], in test [6] and in test [9] was “inactive” each time. Also, the compound was called inactive in [4], in test [7], in test [8], in test [12], in test [13] and in test [14]. In addition, the outcome in test [15] was inactive. In addition, the activation in test [10] was -2.64% (inactive). For the same compound, the max response in [11] was -20.4%.

Take `Cc1ccc(C)cc1`: the Potency entry in test [1], in test [2], in test [3], in test [5], in test [6] and in test [9] was “inactive” throughout. In addition, the Potency result in test [20] was “inactive”. Further, the call in [4], in test [7], in test [8], in test [16], in [17] and in [19] was inactive. The outcome in [14] and in test [15] was inactive. Also, the activation in test [10] was 10.6% (inactive); in test [18] it was -0.888% (inactive). Also, the max response in test [11] is -6.55%.

Consider `Nc1cccc(S(=O)(=O)O)c1`, for which the Potency result in test [1], in [2], in [3], in test [5], in test [6] and in [9] was “inactive” each time. Moreover, in test [20], the Potency entry was “inactive”. Moreover, the result in [4], in test [7], in [8], in test [12], in test [14] and in test [15] was inactive. Also, the figures for the activation in test [10] and in test [18] were 6.82% (inactive) and -6.32% (inactive), respectively. The max response in [11] was -7.97%.

Turning to `Cc1ccc(CO)cc1`, the Potency result in [1], in [2], in test [3], in [5], in test [6] and in [9] was “inactive” in each case. Besides, the Potency entry in test [20] is “inactive”. For the same compound, the compound was called inactive in test [4], in [7], in test [8], in [17], in test [19] and in test [12]. The compound was classed as inactive in test [13], in [14] and in [15]. Besides, the activation in test [18] is -5.3% (inactive). Moreover, in test [11], the max response was found to be 17.6%.

For the compound `c1ccc2c(c1)ccc1ncccc12`, the Potency result in test [1], in test [2], in test [3], in test [5], in test [6] and in test [9] was “inactive” each time. For the same compound, the Potency entry in [20] is “inactive”. Moreover, the call in test [4], in [7], in test [8], in [19] and in test [12] was inactive. Further, the activation in test [10] is 7.08% (inactive); in [18] it was -5.6% (inactive). Also, the max response in test [11] was found to be 23.6%.

On to `CCCCCCCN`, for which the Potency result in [1], in test [2], in test [3], in [5], in test [6] and in test [9] was “inactive” in each case. In addition, the Potency result in test [20] is “inactive”. In addition, the outcome in [4], in test [7], in test [8], in [17], in test [19] and in [12] was inactive. In addition, the result in [13], in [14] and in test [15] was inactive. In test [18], the activation was 4.22% (inactive). Besides, the max response in [11] was determined as 31.2%.

Take `O=C1CCCCC1`: the Potency result in test [1], in test [2], in test [3], in test [6], in [9] and in [20] was “inactive” each time. The call in test [4], in test [7], in test [8], in [16], in test [12] and in test [13] was inactive. The outcome in test [14] and in test [15] was inactive. Moreover, the activation in test [10] was 14.6% (inactive); in test [18] it was -2.34% (inactive). For the same compound, in test [11], the max response was determined as 1.87%.

Regarding `Cc1ccc(N(C)C)cc1`, the Potency result in test [1], in [3], in test [5], in [6], in test [9] and in test [20] was “inactive” throughout. The outcome in test [4], in test [7], in test [8], in test [16], in test [19] and in [14] was inactive. The call in test [15] was inactive. The results for the activation in test [10] and in test [18] were 15.4% (inactive) and -4.85% (inactive), respectively. In test [11], the max response is 17.3%.
